Results published in PubChem BioAssay (NCI).
Several values for one entry are separate records, joined by “and”; a condition that tells them apart may be missing. Identical values can stand only once. This is part of a sample that, as a whole, favours compounds with a hit. Of some 83,000 tested, about 20% had one in any assay.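 Note: values are percent growth. 100 is the growth of untreated cells, values between 100 and 0 indicate rising inhibition; between -100 and 0 indicates cell death.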 Activity calls are given as the source filed them. How the source made its calls: active means growth percent below 10; inactive means the rest.

Assays:
Test in all cases: NCI-60 one-dose screen, 48 h (100 = growth as untreated, 0 = no growth, -100 = all killed)
Settings in all cases: 10 µM unless noted
HCT-15 colon = tested on: HCT-15 colon
HT29 colon = tested on: HT29 colon
SNB-75 CNS = tested on: SNB-75 CNS
SNB-19 CNS = tested on: SNB-19 CNS
U251 CNS = tested on: U251 CNS
PC-3 prostate = tested on: PC-3 prostate
SK-MEL-5 melanoma = tested on: SK-MEL-5 melanoma
UACC-62 melanoma = tested on: UACC-62 melanoma
LOX IMVI melanoma = tested on: LOX IMVI melanoma
SK-MEL-28 melanoma = tested on: SK-MEL-28 melanoma

Compound | growth (HCT-15 colon) | growth (HT29 colon) | growth (SNB-75 CNS) | growth (SNB-19 CNS) | growth (U251 CNS) | growth (PC-3 prostate) | growth (SK-MEL-5 melanoma) | growth (UACC-62 melanoma) | growth (LOX IMVI melanoma) | growth (SK-MEL-28 melanoma)
O=C1CN2CCC1CC2 | 97% (inactive) | 99.5% (inactive) | 102% (inactive) | 104% (inactive) | 101% (inactive) | 104% (inactive) | 103% (inactive) | 104% (inactive) | 104% (inactive) | 119% (inactive)
Cc1cc(N)ccc1N | 105% (inactive) | 109% (inactive) | 92.3% (inactive) | 102% (inactive) | 93.2% (inactive) | 87.6% (inactive) | 97.2% (inactive) | 103% (inactive) | 98.3% (inactive) | 107% (inactive)
CCCCCCCCCCCCCCCC[N+](C)(C)C | -37.7% (active) and 23.9% (inactive) | -64% (active) and -42.4% (active) | -77.5% (active) and -23.3% (active) | -71.2% (active) and -40.6% (active) | -75.5% (active) and -94.2% (active) | -40.8% (active) and -32.8% (active) | -94.6% (active) and -73.7% (active) | -63% (active) and 25.6% (inactive) | -71.6% (active) and -73.9% (active) | -74.7% (active) and 25.6% (inactive)
COC(=O)CCP(CCC(=O)OC)c1ccccc1 | 106% (inactive) | 106% (inactive) | 89.5% (inactive) | 119% (inactive) | 99.3% (inactive) | 99.9% (inactive) | 103% (inactive) | 97.9% (inactive) | 100% (inactive) | 103% (inactive)
CC1=C2[C@H]3OC(=O)[C@@H](C)[C@@H]3CC[C@@]2(C)C=CC1=O | 95.3% (inactive) | 118% (inactive) | 88.3% (inactive) | 110% (inactive) | 101% (inactive) | 50.5% (inactive) | 112% (inactive) | 93% (inactive) | 99.1% (inactive) | 122% (inactive)
COc1ccc2c(c1)C1(C)CCN(C)CC(C1)C2O (stereo not given) | 97.6% (inactive) | 98.5% (inactive) | 84.2% (inactive) | 103% (inactive) | 99.3% (inactive) | 88.6% (inactive) | 99.5% (inactive) | 108% (inactive) | 98.4% (inactive) | 108% (inactive)
Cc1cc2c(cc1-c1ccnc(/C=C/C(=O)O)c1)C(C)(C)CCC2(C)C | 86.1% (inactive) | 97.9% (inactive) | 80.3% (inactive) | 90.7% (inactive) | 84.1% (inactive) | 86.8% (inactive) | 67.9% (inactive) | 72.2% (inactive) | 46.9% (inactive) | 92.9% (inactive)
C[C@]12CCc3nc(-c4ccc(O)c(O)c4)sc3C1=CC[C@@H]1[C@@H]2CC[C@]2(C)C(=O)CC[C@@H]12 | 26% (inactive) | 77.7% (inactive) | 92.3% (inactive) | 75% (inactive) | 40.5% (inactive) | 34.3% (inactive) | 78.5% (inactive) | 91.5% (inactive) | 89.1% (inactive) | 84.6% (inactive)
N#CCC(=O)c1ccccc1 | 99.8% (inactive) | 110% (inactive) | 84.3% (inactive) | 111% (inactive) | 101% (inactive) | 95.2% (inactive) | 104% (inactive) | 107% (inactive) | 103% (inactive) | 114% (inactive)
COc1ccc2c(c1)c(-c1nc(-c3cn(C)c4ncccc34)cs1)cn2CCCCN1CCOCC1 | -42.1% (active) | -87.8% (active) | 43.6% (inactive) | 35.1% (inactive) | -55.3% (active) | 31.3% (inactive) | 14.5% (inactive) | 3.59% (active) | -78.8% (active) | -93.5% (active)
CC[C@H](C)[C@H](NC(=O)[C@H]1CCCCN1C)C(=O)N(C)[C@H](C(=O)NC12CC(C(=O)N[C@@H](Cc3ccccc3)C[C@H](C)C(=O)OC)(C1)C2)C(C)C | 101% (inactive) | 87.3% (inactive) | 92.7% (inactive) | 100% (inactive) | 96.7% (inactive) | 100% (inactive) | 101% (inactive) | 102% (inactive) | 92.1% (inactive) | 110% (inactive)
CCCCCCCCCCCCCCCC[N+](C)(C)Cc1ccccc1 | 64% (inactive) and 42% (inactive) | -43.6% (active) and -81% (active) | -21.6% (active) and -70.3% (active) | -40.3% (active) | -16% (active) and -94.9% (active) | -34.9% (active) and -44.1% (active) | -86.5% (active) and -100% (active) | -26% (active) and -74.5% (active) | -79% (active) and -97.1% (active) | -27.7% (active) and -58.1% (active)
CCCC(C)SP(=S)(SC(C)CCC)SC(C)CCC (stereo not given) | 103% (inactive) | 100% (inactive) | 106% (inactive) | 108% (inactive) | 103% (inactive) | 99.8% (inactive) | 91.9% (inactive) | 101% (inactive) | 93.6% (inactive) | 107% (inactive)
